From PubChem BioAssay AID493175 (National Center for Advancing Translational Sciences (NCATS), 2011) come the findings set out here.

Records with an inconclusive call do not appear. Calls of active or inactive are those of the source. The call rests on the fitted dose curve; in most records, active means well fitted curve in the direction sought with a large enough effect; inconclusive means small, poorly fitted or top-dose-only effect, or another doubt; inactive means no such curve, though single readings can be large or run the other way.

Chain of Luciferin 4-monooxygenase (Photinus pyralis) (P08659 whole entry, looked up): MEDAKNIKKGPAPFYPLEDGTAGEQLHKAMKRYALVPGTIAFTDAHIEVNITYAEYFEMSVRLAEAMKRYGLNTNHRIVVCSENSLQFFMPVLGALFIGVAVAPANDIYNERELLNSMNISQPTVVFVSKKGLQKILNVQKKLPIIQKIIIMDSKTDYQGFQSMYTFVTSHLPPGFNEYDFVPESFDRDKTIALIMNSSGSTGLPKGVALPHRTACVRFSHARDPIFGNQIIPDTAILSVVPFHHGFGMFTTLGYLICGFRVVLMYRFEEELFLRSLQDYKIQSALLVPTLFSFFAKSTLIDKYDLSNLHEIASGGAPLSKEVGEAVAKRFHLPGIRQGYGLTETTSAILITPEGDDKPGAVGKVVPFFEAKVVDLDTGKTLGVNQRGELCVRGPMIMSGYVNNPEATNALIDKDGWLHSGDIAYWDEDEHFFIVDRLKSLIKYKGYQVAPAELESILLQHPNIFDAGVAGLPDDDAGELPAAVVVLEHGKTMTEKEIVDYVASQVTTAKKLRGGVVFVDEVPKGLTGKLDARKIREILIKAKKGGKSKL

This test has as its target Luciferin 4-monooxygenase (Photinus pyralis) (UniProt P08659). The test is described as follows: miR-21 counterscreen using purified firefly luciferase. Particulars: purified P. pyralis luciferase, luminescence; series mostly up to 57.5 µM. From the text:
MLPCN Grant: 1 R21 NS059478-01 Assay Provider: Qihong Huang, The Wistar Institute NCGC Assay Overview: MicroRNAs (miRNAs) are endogenously encoded small (~20-25 nucleotides), nonprotein-coding RNAs that are involved in post-transcriptional repression of target messenger RNAs (mRNAs) (Le and Hannon, 2004). Estimated to be involved in the regulation of 30% of all protein-coding mRNAs (Filipowicz et al., 2008), miRNAs play a significant role in many biological processes including cellular differentiation and tissue development (Ghildiyal and Zamore, 2009). […] Compounds active in the miR-21 FLuc assay were clustered using Leadscope and active chemical series were prioritized based on chemical properties, potential for medicinal chemistry optimization, and SAR. Within each chemical series, representative compounds were re-acquired to test for activity in a secondary assay based on the quality of their CRC, efficacy, and potency. This secondary assay to determine if compounds active in the miR-21 FLuc assay were just luciferase inhibitors. Compounds found active in both the miR-21 FLuc and purified FLuc assays are considered as false positives. Keywords: NIH Roadmap, MLPCN, MLSMR, qHTS, miR-21, firefly luciferase, FLuc, miRNA.
NCGC Assay Protocol Summary: Reagents: 50mM Tris acetate, pH 7.5; 10mM Mg acetate; 10uM D-luciferin (Sigma #L9504); 10uM ATP; 0.01% Tween-20; 0.05% BSA; 10nM P. pyralis luciferase (Sigma #L9506) Control compounds used were two known firefly luciferase inhibitors (compounds (2) and (5) in Auld et al., 2010), and DMSO. Assay Summary: Three microliters containing firefly luciferase substrates in buffer (final concentrations: 50mM Tris acetate, pH 7.5, 10mM Mg acetate, 0.01% Tween-20, 0.05% BSA, 10uM D-luciferin, and 10uM ATP) are dispensed into each well of a Greiner white, solid-bottom 1536-well format plate using a flying reagent dispenser (FRD). These assay plates were then treated with 23nL of compound or DMSO using a Kalypsys pin tool, which allows for delivery of a 6-point interplate titration of each compound to the assay plate (quantitative HTS), with a final compound concentrations ranging from approximately 60 µM to 7pM. One microliter of firefly luciferase in […] Tris-acetate buffer was then delivered by FRD to each well for a final enzyme concentration of 10nM. Luciferase activity was then measured using a ViewLux CCD imager (PerkinElmer), with an average exposure time of 2-30 seconds (2X binning, medium/high gain).
(In general: A counterscreen serves to expose hits that act by an unwanted route or on another target.)
Turning to `COc1ccc(OCC(=O)Nc2cc(-c3nc4ccccc4s3)ccc2C)cc1`, the result was inactive.

As to `O=C(CSc1nnc(-c2cccnc2)o1)Nc1cccc(Cl)c1`, the call was inactive.

As to `Cc1ccc(-n2nnc(-c3nc(-c4cccs4)no3)c2N)cc1C`, the result was inactive.

As for `COc1ccc(NC(=O)CSc2nnc(-c3cccs3)o2)cc1`, the compound was called inactive.

Turning to `O=C(c1ccc(Cl)cc1)n1nc(-c2ccccc2)nc1NCc1ccco1`, the call was inactive.

`Cn1c(=O)[nH]c2cc(-c3noc(-c4ccc(F)cc4)n3)ccc21`: the outcome was inactive.

For the compound `COc1nc(Nc2cccc(C(F)(F)F)c2)nc(OC)n1`, the compound was called inactive.

As to `COc1ccc(CNc2n[nH]c(-c3ccco3)n2)cc1OC`, the compound was called inactive.

In the case of `COc1ccc(-c2nnc(SCC(=O)Nc3cccc(F)c3)s2)cc1`, the outcome was inactive.

Take `COc1ccc(NC(=O)CSc2nc(SC)ns2)c(OC)c1`: the result was inactive.

As for `COc1ccccc1Nc1nn2c(=O)c3ccc(C(=O)NCc4cccs4)cc3nc2s1`, the compound was classed as inactive.

Turning to `CCS(=O)(=O)c1oc(-c2ccc(F)cc2)nc1S(=O)(=O)c1ccccc1`, the outcome was inactive.

Turning to `CC(=O)c1cnc2nc(SCc3ccccc3)nn2c1C`, the call was inactive.

Regarding `Cc1cccc(-n2nnc(-c3nc(-c4cccs4)no3)c2N)c1C`, the compound was called inactive.

Take `CCc1nonc1NC(=O)c1oc2ccccc2c1C`: the compound was called inactive.

As to `Cc1cccc(N2CCN(c3ncnc4onc(C)c34)CC2C)c1` (stereo not given), the compound was called inactive.

With `Cc1c(-c2nsc(NC(=O)c3cccs3)n2)nnn1-c1ccc(Cl)cc1`, the outcome was inactive.

With `Cc1ccc(C(=O)Nc2ccc3c(c2)N(C)C(=O)c2ccccc2S3)cc1F`, the result was inactive.

In the case of `Cc1ccccc1Nc1nc(N)nc(CN(C)c2ccccc2)n1`, the compound was called inactive.

On to `COc1cc(-c2nc3cnccn3c2Nc2ccc(C(C)C)cc2)ccc1O`, for which the compound was classed as inactive.

For `COc1ccccc1Nc1nn2c(=O)c3ccc(C(=O)NCCc4ccccc4)cc3nc2s1`, the compound was classed as inactive.

`c1ccc(CSc2nnc3ccc(-c4cccs4)nn23)nc1`: the result was inactive.

For the compound `COc1ccccc1NC(=O)C/C(C)=N/NC(=O)c1ccccn1`, the compound was called inactive.

Turning to `COc1ccc(OCC(=O)Nc2ccc(-c3nc4cc(C)c(C)cc4o3)cc2)cc1`, the compound was classed as inactive.

`Cc1ccc2c(C)c(C(=O)N(C)C(C)c3ccncn3)oc2c1C` (stereo not given): the compound was classed as inactive.

In the case of `CS(=O)(=O)c1ncc(Cl)c(C(=O)Nc2ccc3ccccc3c2)n1`, the call was inactive.

For `Cc1cccc(-n2nnc(-c3nc(-c4cccs4)no3)c2N)c1`, the compound was called inactive.

Take `Cc1ccc(C(=O)Nc2ccc3c(c2)N(C)C(=O)c2ccccc2S3)cc1`: the compound was classed as inactive.

For `O=C(CSc1nnc(-c2ccccn2)o1)Nc1cccc(Cl)c1`, the compound was classed as inactive.

Turning to `COc1ccc(C(=O)Nc2nnc(C(C)C)s2)cc1OC`, the compound was classed as inactive.

On to `CCc1nonc1NC(=O)c1oc2ccc(C)cc2c1C`, for which the compound was classed as inactive.

For the compound `O=C(Nc1nnc(S(=O)(=O)N2CCCC2)s1)c1ccc(F)cc1`, the result was inactive.

Consider `COCc1cc(C)nc2sc(C(=O)OC(C)C)c(N)c12`, for which the activity change, negative = inhibition was -1.1% [at 2.3 µM] (inactive).

Regarding `O=S(=O)(c1ccc(F)cc1)n1ccc(-c2cnc(-c3ccccc3)s2)n1`, the compound was called inactive.

In the case of `Cc1cccc(-c2nnc(SCC(=O)Nc3ccc(C)c(C)c3)o2)c1`, the outcome was inactive.

As for `CCCCN1C(C(=O)c2ccccc2)=C(OC(C)=O)c2ccccc2S1(=O)=O`, the result was inactive.

On to `Cc1c(-c2nc(-c3ccc(C(F)(F)F)cc3)no2)n(C)oc1=O`, for which the call was inactive.

For the compound `CSc1nsc(SCC(=O)Nc2ccc(F)cc2F)n1`, the compound was classed as inactive.

Consider `CCCn1c(=O)c2sccc2n2c(CCCC(=O)Nc3ccc(Oc4ccc(Cl)cc4)cc3)nnc12`, for which the compound was called inactive.

`COc1ccc(NCc2cccn2-c2nnc(N3CCC(C)CC3)s2)c(OC)c1`: the call was inactive.
